# Measurements published in PubChem BioAssay (EPA / NIEHS).
# Inconclusive results are not listed. The source made the active and inactive calls. Rule for the calls: active = hit-call score of the fitted dose curve at least 0.9, where 1 is the maximum; inconclusive = response in the unintended direction; inactive = score below 0.9.
# Biological target: human Vitamin D Receptor (VDR), VDR (gene 7421) (UniProt P11473)
# Test: ATG_VDR_TRANS: Attagene TRANS-FACTORIAL HepG2 Assay for human Vitamin D Receptor (VDR) (AID 2283022)
# Procedure: ATG_TRANS is a cell-based, multiplexed-readout assay that uses HepG2, a human liver cell line, with measurements taken at 24 hours after chemical dosing in a 24-well plate.ATG_VDR_TRANS is one of 30 assay component(s) measured or calculated from the ATG_TRANS assay. It is designed to make measurements of mRNA induction, a form of inducible reporter, as detected with fluorescence intensity signals by Reverse transcription polymerase chain reaction (RT-PCR) and Capillary electrophoresis technology.Data from the assay component ATG_VDR_TRANS was analyzed into 1 assay endpoint. This assay endpoint, ATG_VDR_TRANS, was analyzed in the positive analysis fitting direction relative to DMSO as the negative control and baseline of activity. Using a type of inducible reporter, measures of mRNA for gain-of-signal activity can be used to understand the reporter gene at the transcription factor-level as they relate to the gene VDR. Furthermore, this assay endpoint can be referred to as a primary readout, because this assay has produced multiple assay endpoints where this one serves a reporter gene function. To generalize the intended target to other relatable targets, this assay endpoint is annotated to the nuclear receptor intended target family, where the subfamily is non-steroidal.
# Human liver HepG2 cells are transiently transfected with multiple reporter transcription units (MRTUs) in 6-well plates using FuGene 6 reagent (Roche; 3 ml FuGene/1 mg DNA). The MRTU constructs are regulated by a cis-regulating element (promoter). […] A major difference between the CIS and TRANS system is that in CIS activities of endogenous TFs are measured, whereas the TRANS assay evaluates changes in activities of exogenous, chimeric NR-Gal4 proteins. […] At the end of 24 hour incubation, total RNA was isolated using TriZol reagent (Invitrogen). The isolated RNA is then reverse-transcribed using oligo(dT) primer and Mo-MLV reverse transcriptase (Invitrogen) with DNAse I (Ambion) treatment for 30 min. The one-tenth of the produced cDNA was amplified by PCR using Taq DNA polymerase (Invitrogen) and two reporter sequence-specific primers. The PCR products were fluorescently labeled by primer extension with 6-arboxyfluorescein (6-FAM) 5'-labeled reporter sequence-specific primer (2 min at 95 C, 20 s at 68 C and 10 min at 72 C) and these products were digested with 5U of HpaI (New England Biolabs) for 2h at 37 C. The fragments were purified using Qiaquick PCR columns (Qiagen), analyzed on an ABI 3130xL genetic analyzer (Applied Biosystems) with peak positions identified by using a set of X-rhodamine (ROX)-labeled MapMarker1000 molecular weight standards (BioVentures). The raw capillary electrophoresis data was processed using Attagraph software (Attagene).
# Chain of human Vitamin D Receptor (VDR), VDR (gene 7421) (P11473 whole entry, looked up): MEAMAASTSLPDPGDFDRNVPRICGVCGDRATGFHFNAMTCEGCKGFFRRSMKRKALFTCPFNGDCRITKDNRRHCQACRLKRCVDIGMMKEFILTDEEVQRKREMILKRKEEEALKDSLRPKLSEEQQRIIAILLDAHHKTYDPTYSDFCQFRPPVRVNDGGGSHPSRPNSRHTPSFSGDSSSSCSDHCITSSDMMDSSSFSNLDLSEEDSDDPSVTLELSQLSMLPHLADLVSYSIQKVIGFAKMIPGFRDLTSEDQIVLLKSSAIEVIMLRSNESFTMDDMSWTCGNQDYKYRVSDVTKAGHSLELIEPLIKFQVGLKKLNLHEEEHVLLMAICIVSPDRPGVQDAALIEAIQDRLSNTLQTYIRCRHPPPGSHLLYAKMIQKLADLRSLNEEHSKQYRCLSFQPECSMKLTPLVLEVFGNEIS
row,SMILES,outcome
1,O=S(=O)(F)C(F)(F)C(F)(F)C(F)(F)C(F)(F)C(F)(F)C(F)(F)C(F)(F)C(F)(F)F,inactive
2,CCOC(=O)c1ccccc1C(=O)OCC,inactive
3,CCOC(=O)c1ccccc1N,inactive
4,CCCCC(CC)COP(=O)(Oc1ccccc1)Oc1ccccc1 (stereo not given),inactive
5,O=C(O)CF,inactive
6,CCOP(=S)(OCC)SCSCC,inactive
7,O=C(O)C(F)(F)OC(F)(F)C(F)(F)OC(F)(F)C(=O)O,inactive
8,ClC1=C(Cl)C2(Cl)C3C(Cl)C(Cl)CC3C1(Cl)C2(Cl)Cl (stereo not given),inactive
9,c1ccc2c(c1)sc1ccccc12,inactive
10,OCC(F)(F)OC(F)(F)C(F)(F)OC(F)(F)CO,inactive
11,CN(C)C(=O)Cl,inactive
12,O=S(=O)(c1ccc(O)cc1)c1ccc(O)cc1,inactive
13,CCOc1ccc(C(C)(C)COCc2cccc(Oc3ccccc3)c2)cc1,inactive
14,ClC(Cl)(Cl)c1ccccc1,inactive
15,O=P1(N(CCCl)CCCl)NCCCO1 (stereo not given),inactive
16,CCOP(=O)(O)C(N)=O,inactive
17,CCOP(=S)(NC(C)C)Oc1ccccc1C(=O)OC(C)C (stereo not given),inactive
18,N#Cc1cc([N+](=O)[O-])ccc1N,inactive
19,C=CC(=O)OCC(CC)(COC(=O)C=C)COC(=O)C=C,inactive
20,CCCCC(CC)COC(=O)c1c(Br)c(Br)c(Br)c(Br)c1C(=O)OCC(CC)CCCC (stereo not given),inactive

row,SMILES,outcome
1,N#Cc1ccc(O)cc1,inactive
2,CC(C)(C)N(NC(=O)c1ccc(Cl)cc1)C(=O)c1ccccc1,inactive
3,Cc1c([N+](=O)[O-])cc2c(c1[N+](=O)[O-])C(C)(C)CC2(C)C,inactive
4,CO/N=C(/C(=O)OC)c1ccccc1COc1ccccc1C,inactive
5,CC(=O)c1ccc(-c2ccccc2)cc1,inactive
6,CCOP(=S)(OCC)SCn1nnc2ccccc2c1=O,inactive
7,CC(Cl)CN(C)C (stereo not given),inactive
8,ClC(Cl)=C(c1ccc(Cl)cc1)c1ccccc1Cl,inactive
9,CCOP(=S)(Oc1ccc([N+](=O)[O-])cc1)c1ccccc1 (stereo not given),inactive
10,Nc1cc2c3c(c1)C(c1ccccc1)=N[C@@H](NC(=O)c1cccnc1)C(=O)N3CC2,inactive
11,FC(F)(F)C(F)(C(F)(F)F)C(F)(F)C(F)(F)CC1CO1 (stereo not given),inactive
12,c1nc[nH]n1,inactive
13,O=C(O)C(F)(F)OC(F)(F)C(F)(F)OC(F)(F)F,inactive
14,CCCCCCCc1ccc(O)cc1,inactive
15,NNC(N)=S,inactive
16,O=C(O)C(F)(F)C(F)(F)C(=O)O,inactive
17,O=C(O)C(F)(OC(F)(F)C(F)(F)C(F)(F)F)C(F)(F)F (stereo not given),inactive
18,CCN(CC)c1ccccc1,inactive
19,CCNc1nc(Cl)nc(NC(C)(C)C)n1,inactive
20,CC(C)(C)c1ccccc1OP(=O)(Oc1ccccc1)Oc1ccccc1,inactive
